This is an account of results in PubChem BioAssay (EPA / NIEHS).

Active and inactive are the calls of the source. The calls were made as follows: active = hit-call score of the fitted dose curve at least 0.9, where 1 is the maximum; inactive = score below 0.9.

Chain of Nuclear factor NF-kappa-B p105 subunit (Homo sapiens) (P19838 whole entry, looked up): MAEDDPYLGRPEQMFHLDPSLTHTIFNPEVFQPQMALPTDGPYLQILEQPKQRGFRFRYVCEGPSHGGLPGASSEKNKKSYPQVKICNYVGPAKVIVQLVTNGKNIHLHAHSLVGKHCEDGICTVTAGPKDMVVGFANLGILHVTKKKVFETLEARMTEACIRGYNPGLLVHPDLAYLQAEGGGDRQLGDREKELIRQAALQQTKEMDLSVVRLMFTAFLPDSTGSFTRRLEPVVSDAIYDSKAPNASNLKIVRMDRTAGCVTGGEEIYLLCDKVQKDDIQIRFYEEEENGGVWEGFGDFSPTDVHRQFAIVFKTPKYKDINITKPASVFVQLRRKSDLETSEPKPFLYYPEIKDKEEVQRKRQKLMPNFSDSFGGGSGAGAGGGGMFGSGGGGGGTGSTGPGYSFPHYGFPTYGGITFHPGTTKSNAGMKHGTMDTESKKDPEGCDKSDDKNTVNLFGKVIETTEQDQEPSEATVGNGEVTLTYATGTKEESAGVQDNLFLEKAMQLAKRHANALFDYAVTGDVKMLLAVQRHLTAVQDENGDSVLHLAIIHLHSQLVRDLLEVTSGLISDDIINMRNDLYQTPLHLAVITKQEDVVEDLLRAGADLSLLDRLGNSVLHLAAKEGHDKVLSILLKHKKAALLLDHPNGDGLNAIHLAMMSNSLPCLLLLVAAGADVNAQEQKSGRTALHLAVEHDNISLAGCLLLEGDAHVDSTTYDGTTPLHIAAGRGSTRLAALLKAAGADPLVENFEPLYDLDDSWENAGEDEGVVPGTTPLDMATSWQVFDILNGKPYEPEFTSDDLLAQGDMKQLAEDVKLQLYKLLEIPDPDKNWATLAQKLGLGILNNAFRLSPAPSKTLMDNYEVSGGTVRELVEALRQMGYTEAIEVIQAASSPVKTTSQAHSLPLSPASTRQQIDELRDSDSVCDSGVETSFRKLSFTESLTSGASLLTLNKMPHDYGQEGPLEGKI

Read-out in this assay: Nuclear factor NF-kappa-B p105 subunit (Homo sapiens) (UniProt P19838)
The assay can be described thus: LTEA_HepaRG_NFKB1: Life Technologies and Expression Analysis (LTEA) Assay for Nuclear Factor Kappa B Subunit 1 (NFKB1) using HepaRG (AID 2283521).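 As to outcome: TaqMan qRT-PCR transcript normalised to ACTB GAPDH and POLR2A housekeeping genes.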 To be noted: mRNA level, 48 h; actives raise or lower the signal. Here is the method:
LTEA_HepaRG is a cell based, multiplexed-readout assay that uses HepaRG, a human liver cell line, with measurements taken at 48 hours after chemical dosing on a 96-well plate.LTEA_HepaRG_NFKB1 is one of 102 assay component(s) measured in the LTEA HepaRG cell culture assay. It is a marker of Cell proliferation, survival, death.Data from the assay component LTEA_HepaRG_NFKB1 was analyzed into 1 endpoint. This assay endpoint, LTEA_HepaRG_NFKB1, was analyzed with bidirectional fitting relative to DMSO as the negative control and baseline of activity. Using a type of inducible reporter, measures of mRNA induction for gain or loss-of-signal activity can be used to understand regulation of transcription factor activity. To generalize the intended target to other relatable targets, this assay endpoint is annotated to the dna binding intended target family, where the subfamily is NF-kappa B.
A total of 1060 chemcials from the ToxCast library were tested in eight-point concentration-response experiments. Cell culture and cytotoxicity assays were conducted at Thermo Fisher Scientific's Custom Services facility (Madison, WI). A single lot of human HepaRG cells (Thermo Fisher Scientific, Frederick, MD) was used for the cell culture experiments. 96-well format collagen type I coated plates of human HepaRG cells were prepared using established methods. Briefly, cryopreserved HepaRG cells were thawed, plated at a density of approximately 100,000 cells/well in HepaRG Thaw, Plate, and General Purpose media (HPRG770, Thermo Fisher Scientific), and incubated for 48 hours. 0.5% DMSO was selected as vehicle control to balance the requisite need of DMSO in HepaRG cultures to maintain differentiation (for example, baseline metabolism, proportions of hepatocytes vs. cholangiocytes), while enabling further hepatic receptor pathway activation (for example, PXR and CAR) in response to chemical exposure. 48 hours after plating, the culture medium was replaced with HepaRG Serum-Free Incudtion Media. Cells were exposed to each test chemical in duplicate and maintained in CO2 incubators for another 48 hours. Chemical plates were thawed to room temperature and 200x concentrations of treatment groups were prepared. 8-point conentration-reponse curves were made with the highest exposure at 100 uM, followed by half-log dilutions, all in 0.5% DMSO. Each test plate contained variouse controls, induction positive controls (1mM phenobarbital), cytotoxicity positive controls ([…] aflatoxin B1), vehicle controls (0.5% DMSO), and total lysis controls (0.5% DMSO). Cell morphology images were taken using an Essen IncuCyte FLR automated microscope, with six 96-well plates imaged in about 24 minutes. Images were captured and exported and JPEG files. Spent culture media was transfered to black-well plates for the LDH assay, and remaining media was sorted at -80 C for later use. Cells were treated with RLT buffer and frozen until shipped for gene expression analysis. Total RNA was isolated from the cell suspension in 75 uL of Buffer RLT (Qiagen, Germantown, MD 20874) by Quintiles/Expression Analysis (Durham, NC) using a custom isolation procedure. Total RNA from each plate well was transferred to a preamplification plate. Fluidigm's 96.96 Dynamic ArrayTM (Fluidigm, Amsterdam, the Netherlands) technology was used for gene expression analyses by quantitative reverse transcription polymerase chain reaction (qRT-PCR, performed by Quintiles/Expression Analysis, Durham, NC)89. Standard TaqManTM Assays (Applied Biosystems/ThermoFisher Scientific, Foster City, CA) were used to assess the expression of 93 genes selected based on their selectivity and sensitivity to important hepatic receptors known to be modulated by environmental chemicals; importance in human hepatocyte functionality; and hepatotoxicity. […]
With `CC(O)CN(CCN(CC(C)O)CC(C)O)CC(C)O` (stereo not given), the result was inactive.
With `CC[C@H]1OC(=O)[C@H](C)[C@@H](O[C@H]2C[C@@](C)(OC)[C@@H](O)[C@H](C)O2)[C@H](C)[C@@H](O[C@@H]2O[C@H](C)C[C@H](N(C)C)[C@H]2O)[C@](C)(O)C[C@@H](C)C(=O)[C@H](C)[C@@H](O)[C@]1(C)O`, the result was inactive.
On to `COc1cccc(-c2ccc(/C=C\CN3CCCCCC3)cc2Cl)c1`, for which the AC50 is 45.2 µM (active).
Turning to `CC[C@H](C)C(=O)O[C@H]1C[C@@H](C)C=C2C=C[C@H](C)[C@H](CC[C@@H]3C[C@@H](O)CC(=O)O3)[C@H]21`, the compound was classed as inactive.
As for `Cc1c(-c2cccnc2)c2ccccc2n1CCCCC(=O)O`, the outcome was inactive.
For the compound `COC(=O)c1c(Cl)c(Cl)c(C(=O)OC)c(Cl)c1Cl`, the result was inactive.
For the compound `CCN(C(=O)c1cc(C)cc(OC[C@H](C)Nc2ccncc2)c1)C(C)C`, the call was inactive.
Still for that read-out and setting: as for `COCCOc1cc2cc(C(=O)NC3CCN(C(C)C)CC3)n(CC(=O)Nc3ccc(Cl)cn3)c2cn1`, the entry is “inactive”; as for `CCCCCCCCCCCCc1ccccc1`, “inactive”; as for `CN(C)c1ccc(Cc2ccc(N(C)C)cc2)cc1`, “inactive”.
Consider `Cc1ccc(O)cc1`, for which the outcome was inactive.
Take `O=C(OC[C@H]1O[C@@H](OC(=O)c2cc(O)c(O)c(OC(=O)c3cc(O)c(O)c(O)c3)c2)[C@H](OC(=O)c2cc(O)c(O)c(OC(=O)c3cc(O)c(O)c(O)c3)c2)[C@@H](OC(=O)c2cc(O)c(O)c(OC(=O)c3cc(O)c(O)c(O)c3)c2)[C@@H]1OC(=O)c1cc(O)c(O)c(OC(=O)c2cc(O)c(O)c(O)c2)c1)c1cc(O)c(O)c(OC(=O)c2cc(O)c(O)c(O)c2)c1`: the AC50 is 8.67 µM (active).
For the compound `CC(C)=CCC/C(C)=C\CO`, the call was inactive.
Turning to `COC(=O)c1ccccc1O`, the outcome was inactive.
Turning to `C[C@](N)(Cc1ccc(O)c(O)c1)C(=O)O`, the call was inactive.
Turning to `Nc1nc2ncc(CNc3ccc(C(=O)N[C@@H](CCC(=O)O)C(=O)O)cc3)nc2c(=O)[nH]1`, the compound was classed as inactive.
Consider `Cn1cnc([N+](=O)[O-])c1Sc1ncnc2nc[nH]c12`, for which the compound was called inactive.
For `CC(C)(O)c1coc(S(=O)(=O)NC(=O)Nc2c3c(cc4c2CCC4)CCC3)c1`, the compound was called inactive.
`O=C(CCCCCCCCc1cccnc1)N1CCC(C=C(c2ccccc2)c2ccccc2)CC1`: the AC50 is 31.4 µM (active).
As for `NC(=O)NO`, the call was inactive.
For the compound `Nc1ccc(Nc2ccccc2)cc1`, the compound was classed as inactive.
In the case of `Clc1nc(Cl)c(Cl)c(Cl)c1Cl`, the compound was classed as inactive.
Turning to `On1ccccc1=S`, the outcome was inactive.
Take `CCCN(C1CCN(C(=O)C2CCNCC2)CC1)[C@@H]1CCc2ccc(OC)cc2C1`: the AC50 was 0.304 µM (active).
For `C=CCCCCCCCCC(=O)O`, the compound was called inactive.
Turning to `CC[C@H]1CC[C@H](NCc2cc3c(cc2OC)[C@H]2C[C@H]2C(=O)N3C)[C@H](c2ccccc2)N1`, the compound was classed as inactive.
As for `CNCc1ccc(NC(=O)c2c[nH]c3c2C(=O)CCC3)cc1`, the result was inactive.
Consider `CCc1cc(SCc2sc(-c3ccc(C(F)(F)F)cc3)nc2CN2CCN(c3ccc(OC)cc3)CC2)ccc1OCC(=O)O`, for which the AC50 is 91 µM (active).
`CC(C)CC(C)(O)C#CC(C)(O)CC(C)C` (stereo not given): the compound was classed as inactive.
Still for that read-out and setting: as for `O=C(NS(=O)(=O)/C=C/c1ccccc1)c1ccc(F)cc1Cl`, the entry is “inactive”; as for `CCn1nc(Cc2ccccc2)cc1C1CCN(C[C@H]2C[C@H](N(C)[C@@H](C(=O)O)C(C)C)C[C@@H]2c2cccc(F)c2)CC1`, “inactive”.
On the same count and under the same terms, as for `Fc1ccccc1[C@@H](F)COC1CCC(Nc2ncnc3[nH]ncc23)CC1` (stereo not given in full), the entry is “inactive”; as for `O=C(O)c1cc(N=Nc2ccc(S(=O)(=O)Nc3ccccn3)cc2)ccc1O`, “inactive”.
As to `CC(C)c1cccc(C(C)C)c1N1C(=O)c2ccc(O)cc2C1=O`, the result was inactive.
Regarding `C1=CCCC=CCCC=CCC1`, the call was inactive.
For `CNS(=O)(=O)c1cc(C(=O)N2CCC(CCN3C4CCC3CC(n3c(C)nc5ccccc53)C4)(c3cccc(F)c3)CC2)c(Cl)cc1F` (stereo not given), the outcome was inactive.
`CC(C)CCCCCCCOC(=O)CCCCC(=O)OCCCCCCCC(C)C`: the outcome was inactive.
The same measure, in the same setting: next, `CCOCCO`: “inactive”.
Consider `CCNc1ccccc1`, for which the outcome was inactive.
Take `O=C(O)c1cccc(Oc2ccccc2)c1`: the call was inactive.
